Measurements published in PubChem BioAssay (Tox21).
Records with an inconclusive call do not appear. Active and inactive are the calls of the source. Unless noted, calls follow the shape of the dose curve; as a rule, active = well fitted curve in the direction sought with a large enough effect in the repeat runs; inconclusive = weak or mixed curves; inactive = no such curve, though single readings can be large; an effect the other way counts as inactive or inconclusive.

Assays:
[1] = A CellTox Green Cytotoxicity Assay to monitor cytotoxicity in HEK293 cells - 32 hour (AID 1224881); also: nearly all actives have a fitted effect of over 40% in size
In short: (§1)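 Cytotoxicity was tracked continuously in HEK293 cells by a DNA-binding dye excluded from viable cells. Compounds were transferred in DMSO 5 h after seeding; fluorescence was recorded at intervals up to 40 h.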

[2] = A CellTox Green Cytotoxicity Assay to monitor cytotoxicity in HepG2 cells - 0 hour (AID 1224882); also: nearly all actives have a fitted effect of over 35% in size
In short: (§2)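 Real-time, homogeneous cytotoxicity readout: dead-cell DNA staining by CellTox Green in HepG2 monolayers, fluorescence measured at timed intervals up to 40 h of continuous compound exposure.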

[3] = A CellTox Green Cytotoxicity Assay to monitor cytotoxicity in HepG2 cells - 32 hour (AID 1224883); also: nearly all actives have a fitted effect of over 50% in size
In short: as §2

[4] = A CellTox Green Cytotoxicity Assay to monitor cytotoxicity in HEK293 cells - 8 hour (AID 1224884); also: nearly all actives have a fitted effect of over 35% in size
In short: as §1

[5] = qHTS RealTime-Glo MT Cell Viability Assay in HepG2 cells - 16 hour (AID 1224885); also: nearly all actives have a fitted effect of over 50% in size
In short: (§3)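 Compound treatment began 5 h after plating HepG2 cells (600/well) with NanoLuc luciferase and prosubstrate. Plates stayed at 37 C for 40 h; luminescence was captured at six time points, 0 h through 40 h.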

[6] = qHTS RealTime-Glo MT Cell Viability Assay in HEK293 cells - 24 hour (AID 1224886); also: top concentration of the series differs between compounds; nearly all actives have a fitted effect of over 50% in size
In short: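 Quantitative high-throughput screen of the Tox21 10K library in HEK293: cells and RealTime-Glo reagents plated together, compound added at 5 h, luminescence monitored through 40 h at 37 C.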

[7] = qHTS RealTime-Glo MT Cell Viability Assay in HEK293 cells - 8 hour (AID 1224887); also: top concentration of the series differs between compounds; nearly all actives have a fitted effect of over 50% in size
In short: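 Nonlytic bioluminescent viability monitoring. HEK293 at 600 cells/well with reagent; 5 h settle; compound transfer by pintool; plates held at 37 C and read at set time points.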

[8] = A CellTox Green Cytotoxicity Assay to monitor cytotoxicity in HEK293 cells - 16 hour (AID 1224888); also: nearly all actives have a fitted effect of over 35% in size
In short: as §1

[9] = qHTS RealTime-Glo MT Cell Viability Assay in HepG2 cells - 0 hour (AID 1224889); also: nearly all actives have a fitted effect of over 50% in size
In short: as §3

[10] = A CellTox Green Cytotoxicity Assay to monitor cytotoxicity in HepG2 cells - 8 hour (AID 1224890); also: nearly all actives have a fitted effect of over 45% in size
In short: as §2

[11] = qHTS assay to identify small molecule antagonists of the estrogen receptor alpha (ER-alpha) signaling pathway using the BG1 cell line in the presence of 0.1 nM 17-beta-estradiol - cell viability counter screen (AID 1259241); also: nearly all actives have a fitted effect of over 40% in size
In short: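 CellTiter-Fluor read (30 min, 37C) on ER-alpha/ERE-luc VM7Luc4E2 cells; 22 hr compound treatment; agonist 0.1 nM E2 final; same-well multiplex.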

[12] = qHTS assay to identify small molecule antagonists of the androgen receptor (AR) signaling pathway using the MDA cell line in the presence of 0.5 nM R1881 - cell viability counter screen (AID 1259242); also: nearly all actives have a fitted effect of over 45% in size
In short: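 Cytotoxicity toward MDA-kb2 cells is measured by CellTiter-Fluor live-cell protease fluorescence after 16 hr compound exposure at 37C in the presence of 0.5 nM R1881 stimulator.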

[13] = target: Estrogen receptor (Homo sapiens) (UniProt P03372); assay: qHTS assay to identify small molecule antagonists of the estrogen receptor alpha (ER-alpha) signaling pathway using the BG1 cell line in the presence of 0.1 nM 17-beta-estradiol (AID 1259244); also: nearly all actives have a fitted effect of over 50% in size
Sequence of Estrogen receptor (Homo sapiens) (P03372 whole entry, looked up): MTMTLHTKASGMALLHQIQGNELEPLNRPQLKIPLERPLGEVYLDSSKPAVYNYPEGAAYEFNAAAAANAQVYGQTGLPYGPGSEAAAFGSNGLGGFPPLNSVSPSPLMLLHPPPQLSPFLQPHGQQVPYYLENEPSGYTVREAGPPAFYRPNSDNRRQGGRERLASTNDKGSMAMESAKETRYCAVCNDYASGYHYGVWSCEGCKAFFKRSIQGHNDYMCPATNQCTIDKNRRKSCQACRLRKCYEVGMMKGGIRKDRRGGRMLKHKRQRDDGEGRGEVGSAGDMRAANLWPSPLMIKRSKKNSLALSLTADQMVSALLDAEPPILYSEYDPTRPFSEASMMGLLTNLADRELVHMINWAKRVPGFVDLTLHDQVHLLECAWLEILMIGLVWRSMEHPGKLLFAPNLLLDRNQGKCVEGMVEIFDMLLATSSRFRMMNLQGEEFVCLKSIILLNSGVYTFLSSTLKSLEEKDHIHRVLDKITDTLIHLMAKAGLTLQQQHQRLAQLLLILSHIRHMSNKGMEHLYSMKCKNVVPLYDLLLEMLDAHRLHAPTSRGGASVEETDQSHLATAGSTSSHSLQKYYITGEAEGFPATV
In short: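 After 5 days in hormone-depleted medium (charcoal-stripped serum, no phenol red), VM7Luc4E2 cells were seeded, incubated 24 h, then co-treated with compound and 0.1 nM (final) estradiol for 22 h before luminescence detection.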

[14] = qHTS assay to identify small molecule HDAC inhibitors (AID 1259364); also: top concentration of the series differs between compounds; nearly all actives have a fitted effect of over 45% in size
In short: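 Homogeneous cell-based luminescent assay of endogenous class I/II HDAC activity; HCT-116 cells, 2 h compound exposure, 30 min HDAC-Glo development at RT.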

[15] = qHTS assay to identify small molecule HDAC inhibitors - cell viability counter screen (AID 1259365)
In short: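 To flag cytotoxic hits, 1,500 wild-type HCT-116 cells per well, plated the day before, receive test compounds for 2hr at 37 C before CellTiter-Glo reagent and a luminescence read.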

[16] = qHTS assay to identify small molecule agonists of the sonic hedgehog signaling (Shh) pathway - cell viability counter screen (AID 1259366); also: nearly all actives have a fitted effect of over 50% in size
In short: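 Fluorescence from CellTiter-Fluor reports live cells in this counter screen. NIH/3T3-derived Gli1-Luc reporter cells receive test compounds for 24hr at 37C; reagent goes in at 23hr.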

[17] = qHTS assay to identify small molecule antagonists of the sonic hedgehog signaling (Shh) pathway - cell viability counter screen (AID 1259367); also: nearly all actives have a fitted effect of over 55% in size
In short: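 Cells: 3T3 Gli1-Luc, 2,000/well, 4 hr pre-incubation. Compounds in DMSO, then conditioned medium. Incubation 24 hr, 37C, 5% CO2. CellTiter-Fluor at 23 hr, 1 hr, fluorescence.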

[18] = qHTS assay to identify small molecule agonists of the sonic hedgehog signaling (Shh) pathway (AID 1259368; calls by dose curve;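 also: NIH/3T3-derived 3T3Gli1-Luc cells carrying a stable Gli1-driven firefly luciferase reporter; series mostly up to about 92 µM; nearly all actives have a fitted effect of over 15% in size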)
In short: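 Steps: seed 3T3 Gli1-Luc cells, incubate 4 hr at 37 C, pin-transfer compounds in DMSO alongside a positive control, incubate 24 hr, add luciferase detection reagent, wait 30 min at room temperature, read luminescence.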

[19] = qHTS assay to identify small molecule phospholipidosis (PLD) inducers (AID 1259344; active = well fitted curve in the direction sought with a large enough effect; an effect the other way counts as inactive or inconclusive)
In short: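 Phospholipidosis is scored by imaging LipidTOX-stained pits in HepG2 cells exposed to compound for 24 h at 37 C; pit counts and integrated intensities per well and per cell serve as outputs.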

[20] = target: Androgen receptor (Homo sapiens) (UniProt P10275); assay: qHTS assay to identify small molecule antagonists of the androgen receptor (AR) signaling pathway using the MDA cell line in the presence of 0.5 nM R1881 (AID 1259243); also: nearly all actives have a fitted effect of over 50% in size
Sequence of Androgen receptor (Homo sapiens) (P10275 whole entry, looked up): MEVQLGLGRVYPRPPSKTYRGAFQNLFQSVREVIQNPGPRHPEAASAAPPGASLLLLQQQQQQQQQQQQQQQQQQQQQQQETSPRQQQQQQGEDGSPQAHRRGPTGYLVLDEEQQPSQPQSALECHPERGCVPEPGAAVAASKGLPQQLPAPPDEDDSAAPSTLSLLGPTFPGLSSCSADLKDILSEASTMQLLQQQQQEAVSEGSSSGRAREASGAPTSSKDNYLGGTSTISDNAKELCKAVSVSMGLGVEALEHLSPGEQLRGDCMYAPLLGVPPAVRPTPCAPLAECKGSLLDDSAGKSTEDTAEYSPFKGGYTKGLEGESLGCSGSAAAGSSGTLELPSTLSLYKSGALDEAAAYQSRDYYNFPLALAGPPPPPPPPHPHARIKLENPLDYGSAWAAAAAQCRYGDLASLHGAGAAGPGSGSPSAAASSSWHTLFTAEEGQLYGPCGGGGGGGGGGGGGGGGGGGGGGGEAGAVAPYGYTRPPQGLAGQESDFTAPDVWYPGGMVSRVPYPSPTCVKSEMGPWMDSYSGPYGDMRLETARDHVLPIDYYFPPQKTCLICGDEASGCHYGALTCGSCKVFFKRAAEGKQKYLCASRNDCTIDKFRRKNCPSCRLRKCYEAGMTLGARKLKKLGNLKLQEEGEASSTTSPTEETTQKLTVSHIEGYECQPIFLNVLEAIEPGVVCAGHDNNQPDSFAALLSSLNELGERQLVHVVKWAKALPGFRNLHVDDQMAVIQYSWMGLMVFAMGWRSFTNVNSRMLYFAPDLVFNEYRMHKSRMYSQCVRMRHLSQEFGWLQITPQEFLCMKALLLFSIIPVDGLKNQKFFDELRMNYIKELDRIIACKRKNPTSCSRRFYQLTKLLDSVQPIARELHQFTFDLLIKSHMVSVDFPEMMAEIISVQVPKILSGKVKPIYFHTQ
In short: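 Steps: seed MDA-kb2 cells, incubate 5 hr at 37C; pin-transfer compounds in DMSO; add R1881 to 0.5 nM final; incubate 16 hr; add ONE-Glo, wait 30 min at room temperature; read luminescence.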

Measured: Potency

Nc1cccc(S(=O)(=O)c2cccc(N)c2)c1
not listed: [19] | [20]
inactive: all other assays above

CC1=CCCC(C)(C)C12CCC(C)O2 (configuration not stated)
not listed: [9] | [12] | [13] | [19] | [20]
inactive: all other assays above

CCCCCCCC/C=C\CCCCCCCC(=O)OCC
not listed: [9] | [13] | [19] | [20]
inactive: all other assays above

CCOC(=O)c1cccnc1
not listed: [9] | [12] | [20]
inactive: all other assays above

Nc1cccc([N+](=O)[O-])c1
not listed: [9] | [16] | [19]
inactive: all other assays above

NCCCN1CCOCC1
not listed: [9] | [14] | [19]
inactive: all other assays above

CCC(CC)Nc1ccc(C)c(C)c1
not listed: [9] | [19] | [20]
inactive: all other assays above
